Design in all cases: scale not given: direction of the effect not stated beside the values
In assay [1] the target is Protein translocase subunit SecA (Escherichia coli (strain K12)) (UniProt P10408). Kind of assay: Assay to Identify E. coli SecA ATPase Inhibitors. In kind it is functional. Particulars: 30 µM.
The target of assay [2] is T1, Ubiquitin-activating enzyme e1, putative (Leishmania donovani (strain BPK282A1)) (UniProt E9BSI1).
T1 sequence (whole entry): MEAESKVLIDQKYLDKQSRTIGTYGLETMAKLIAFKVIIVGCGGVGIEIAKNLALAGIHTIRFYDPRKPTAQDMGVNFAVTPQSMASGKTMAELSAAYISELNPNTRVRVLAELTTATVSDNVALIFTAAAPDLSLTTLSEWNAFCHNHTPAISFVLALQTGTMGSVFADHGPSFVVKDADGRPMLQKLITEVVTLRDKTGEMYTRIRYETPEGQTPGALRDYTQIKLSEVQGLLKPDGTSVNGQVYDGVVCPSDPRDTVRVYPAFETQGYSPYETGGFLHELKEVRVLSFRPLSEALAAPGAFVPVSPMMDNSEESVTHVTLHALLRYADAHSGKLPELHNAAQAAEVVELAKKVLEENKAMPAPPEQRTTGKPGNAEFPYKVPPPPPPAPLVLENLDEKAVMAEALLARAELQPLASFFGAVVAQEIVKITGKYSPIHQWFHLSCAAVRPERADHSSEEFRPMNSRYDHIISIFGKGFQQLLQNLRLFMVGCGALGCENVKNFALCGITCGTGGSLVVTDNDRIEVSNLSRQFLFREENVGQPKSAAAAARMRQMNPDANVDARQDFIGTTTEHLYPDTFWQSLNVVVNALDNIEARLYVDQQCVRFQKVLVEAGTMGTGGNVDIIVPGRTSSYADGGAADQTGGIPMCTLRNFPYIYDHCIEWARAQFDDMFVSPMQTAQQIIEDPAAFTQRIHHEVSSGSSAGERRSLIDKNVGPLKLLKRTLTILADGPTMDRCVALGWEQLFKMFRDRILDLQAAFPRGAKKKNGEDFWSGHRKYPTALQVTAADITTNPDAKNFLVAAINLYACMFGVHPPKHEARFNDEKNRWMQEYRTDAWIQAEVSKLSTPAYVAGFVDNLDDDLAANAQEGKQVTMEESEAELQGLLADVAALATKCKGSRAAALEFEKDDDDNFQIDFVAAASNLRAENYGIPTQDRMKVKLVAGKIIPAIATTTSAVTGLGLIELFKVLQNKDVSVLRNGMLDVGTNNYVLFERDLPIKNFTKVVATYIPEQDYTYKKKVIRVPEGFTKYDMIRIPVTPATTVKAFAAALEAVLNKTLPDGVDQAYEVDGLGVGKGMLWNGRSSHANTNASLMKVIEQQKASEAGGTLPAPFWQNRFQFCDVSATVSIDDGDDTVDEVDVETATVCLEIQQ
Nature of the assay: Leishmania donovani Ubiquitin Activating Enzyme (LdE1). In kind it is functional. Particulars: 30 µM.

In assay [3] the target is AMP-activated protein kinase, AMPK (Homo sapiens) (UniProt P54646+O43741+P54619+Q9UGJ0+Q9Y478+Q13131+Q9UGI9). Kind of assay: AMP-dependent Kinase enzyme assay. An in vitro enzyme assay that detects ADP turnover that is directly proportional to AMPK activity. This uses naive AMPK that is activated during the assay with MK-8722. Type of assay: functional. Particulars: 30 µM.

Assay [4] has as its target Sialic acid-binding Ig-like lectin 9 (Homo sapiens) (UniProt Q9Y336). Nature of the assay: Hs-Siglec9 ALPHAscreen SOP 20170721. Particulars: 10 µM.
The subject of the next assay is Trypanosoma cruzi. Kind of assay: Trypanosoma cruzi phosphomannomutase and mannose-1-phosphate guanylyltransferase assay. Particulars: 10 µM. In kind it is functional.
Assay [5] addresses T2, Arginase-2, mitochondrial (Homo sapiens) (UniProt P78540).
T2 sequence (whole entry): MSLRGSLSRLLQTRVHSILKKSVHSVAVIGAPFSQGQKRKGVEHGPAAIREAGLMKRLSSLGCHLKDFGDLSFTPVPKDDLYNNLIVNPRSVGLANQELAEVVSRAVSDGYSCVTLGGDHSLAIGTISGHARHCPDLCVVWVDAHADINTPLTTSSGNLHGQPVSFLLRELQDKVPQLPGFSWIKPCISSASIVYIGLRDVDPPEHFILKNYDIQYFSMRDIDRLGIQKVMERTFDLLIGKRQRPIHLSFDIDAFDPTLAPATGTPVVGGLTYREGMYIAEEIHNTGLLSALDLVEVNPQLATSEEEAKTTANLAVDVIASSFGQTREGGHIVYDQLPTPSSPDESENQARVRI
Nature of the assay: in vitro enzyme assay to detect the production of urea directly proportional to the activity of Arginase II. Also: in the data most compounds retested in dose-response had high values. Type of assay: functional. Particulars: 33.3 µM.

Assay [6] has as its target T3, Proteasome subunit beta (Trypanosoma cruzi) (UniProt O96673).
T3 sequence (whole entry): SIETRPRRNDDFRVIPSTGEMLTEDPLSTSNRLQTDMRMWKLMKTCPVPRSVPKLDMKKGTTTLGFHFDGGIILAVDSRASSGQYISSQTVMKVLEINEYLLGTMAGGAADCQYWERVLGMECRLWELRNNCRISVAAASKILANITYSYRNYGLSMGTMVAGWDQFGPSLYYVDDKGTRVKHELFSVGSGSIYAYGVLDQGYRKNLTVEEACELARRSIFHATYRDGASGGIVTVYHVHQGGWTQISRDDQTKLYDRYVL
Nature of the assay: Trypanosoma cruzi proteasome chymotrypsin-like activity (TcProtChymo) assay. Also: in the data most compounds retested in dose-response had high values. The settings on record: 9.37 µM. Type of assay: functional.

The species entered for a further assay is Homo sapiens. Nature of the assay: To identify inhibition of the IFN signalling (Jak-Stat) pathway via expression of an eGFP reporter gene under the control of an IFN-stimulated response element (ISRE) containing MxA promoter. Type of assay: functional. Particulars: 30 µM. A general note: A reporter such as luciferase makes a cellular process visible.
The target in assay [7] is T4, Tyrosyl-tRNA synthetase, putative (Trypanosoma cruzi (strain CL Brener)) (UniProt Q4DSP6).
T4 sequence (whole entry): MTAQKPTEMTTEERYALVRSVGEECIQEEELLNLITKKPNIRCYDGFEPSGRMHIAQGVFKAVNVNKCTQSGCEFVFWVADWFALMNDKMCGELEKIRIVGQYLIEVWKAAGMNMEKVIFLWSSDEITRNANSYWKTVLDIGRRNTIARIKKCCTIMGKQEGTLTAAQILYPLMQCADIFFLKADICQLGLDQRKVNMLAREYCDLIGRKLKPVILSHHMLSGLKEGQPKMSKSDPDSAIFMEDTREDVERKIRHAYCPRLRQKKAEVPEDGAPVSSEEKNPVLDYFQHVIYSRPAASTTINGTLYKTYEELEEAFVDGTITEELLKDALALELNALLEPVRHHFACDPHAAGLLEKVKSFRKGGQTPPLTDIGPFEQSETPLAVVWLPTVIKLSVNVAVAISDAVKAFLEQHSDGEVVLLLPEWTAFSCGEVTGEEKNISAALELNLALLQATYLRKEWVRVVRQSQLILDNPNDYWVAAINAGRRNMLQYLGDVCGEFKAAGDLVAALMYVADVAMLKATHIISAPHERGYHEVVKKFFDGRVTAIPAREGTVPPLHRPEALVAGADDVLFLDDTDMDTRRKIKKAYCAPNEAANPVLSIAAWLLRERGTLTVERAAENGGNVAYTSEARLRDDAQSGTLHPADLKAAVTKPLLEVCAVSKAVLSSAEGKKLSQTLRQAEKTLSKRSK
Nature of the assay: Trypanosoma cruzi tyrosyl tRNA synthetase (TcYRS) _High Tyrosine SOP. Also: in the data most compounds retested in dose-response had high values. Type of assay: functional. The settings on record: 30 µM.

The target of assay [8] is T4, Tyrosyl-tRNA synthetase, putative (Trypanosoma cruzi (strain CL Brener)). Nature of the assay: Trypanosoma cruzi tyrosyl tRNA synthetase (TcYRS) SOP. In kind it is functional. Particulars: 30 µM.
Assay [9] concerns the target Chromo domain-containing protein 1 (Saccharomyces cerevisiae (strain ATCC 204508 / S288c) (Baker's yeast)) (UniProt P32657). Kind of assay: ScCHD-1 Enzyme Inhibition Assay. Also: in the data most compounds retested in dose-response had high values. The settings on record: 30 µM. Type of assay: functional.

For part of these data: Results with a measured potency or affinity are listed apart.

Chain of Sialic acid-binding Ig-like lectin 9 (Homo sapiens) (Q9Y336 whole entry): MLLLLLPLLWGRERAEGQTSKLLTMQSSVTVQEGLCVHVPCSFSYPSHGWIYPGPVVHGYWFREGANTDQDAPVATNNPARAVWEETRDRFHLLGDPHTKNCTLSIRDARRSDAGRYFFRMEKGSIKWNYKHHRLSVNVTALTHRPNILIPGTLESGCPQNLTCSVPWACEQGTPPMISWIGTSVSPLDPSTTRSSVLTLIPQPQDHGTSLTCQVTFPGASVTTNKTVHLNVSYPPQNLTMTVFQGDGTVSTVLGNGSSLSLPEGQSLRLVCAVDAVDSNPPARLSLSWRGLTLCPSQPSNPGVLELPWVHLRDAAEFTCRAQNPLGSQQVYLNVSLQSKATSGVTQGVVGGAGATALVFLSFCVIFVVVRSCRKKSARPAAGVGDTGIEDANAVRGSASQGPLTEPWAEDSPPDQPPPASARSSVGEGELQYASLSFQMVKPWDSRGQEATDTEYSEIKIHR
Chain of Protein translocase subunit SecA (Escherichia coli (strain K12)) (P10408 whole entry): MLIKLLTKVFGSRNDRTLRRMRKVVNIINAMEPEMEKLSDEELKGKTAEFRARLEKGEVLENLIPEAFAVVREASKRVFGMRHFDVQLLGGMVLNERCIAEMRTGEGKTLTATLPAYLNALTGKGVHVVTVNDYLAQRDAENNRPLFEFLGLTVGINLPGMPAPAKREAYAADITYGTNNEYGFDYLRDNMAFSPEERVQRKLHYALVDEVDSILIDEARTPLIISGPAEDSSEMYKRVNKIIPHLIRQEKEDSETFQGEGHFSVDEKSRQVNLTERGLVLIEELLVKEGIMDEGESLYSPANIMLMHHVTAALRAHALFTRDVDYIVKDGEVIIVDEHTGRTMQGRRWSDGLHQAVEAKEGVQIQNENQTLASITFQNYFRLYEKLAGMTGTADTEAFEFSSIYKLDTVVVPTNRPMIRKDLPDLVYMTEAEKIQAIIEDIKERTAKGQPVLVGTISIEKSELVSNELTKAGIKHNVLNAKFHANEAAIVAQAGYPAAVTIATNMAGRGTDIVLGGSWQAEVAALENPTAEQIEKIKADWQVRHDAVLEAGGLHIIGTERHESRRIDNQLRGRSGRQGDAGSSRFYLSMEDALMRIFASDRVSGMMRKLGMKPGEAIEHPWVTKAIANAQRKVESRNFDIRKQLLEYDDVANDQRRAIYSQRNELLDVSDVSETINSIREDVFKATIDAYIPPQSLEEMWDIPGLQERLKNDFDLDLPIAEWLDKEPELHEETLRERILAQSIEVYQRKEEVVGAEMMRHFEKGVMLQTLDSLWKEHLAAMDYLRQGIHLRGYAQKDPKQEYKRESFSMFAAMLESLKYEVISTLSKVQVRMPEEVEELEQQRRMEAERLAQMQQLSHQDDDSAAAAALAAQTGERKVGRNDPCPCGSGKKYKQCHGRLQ
Chain of Chromo domain-containing protein 1 (Saccharomyces cerevisiae (strain ATCC 204508 / S288c) (Baker's yeast)) (P32657 whole entry, the tested form may be a part): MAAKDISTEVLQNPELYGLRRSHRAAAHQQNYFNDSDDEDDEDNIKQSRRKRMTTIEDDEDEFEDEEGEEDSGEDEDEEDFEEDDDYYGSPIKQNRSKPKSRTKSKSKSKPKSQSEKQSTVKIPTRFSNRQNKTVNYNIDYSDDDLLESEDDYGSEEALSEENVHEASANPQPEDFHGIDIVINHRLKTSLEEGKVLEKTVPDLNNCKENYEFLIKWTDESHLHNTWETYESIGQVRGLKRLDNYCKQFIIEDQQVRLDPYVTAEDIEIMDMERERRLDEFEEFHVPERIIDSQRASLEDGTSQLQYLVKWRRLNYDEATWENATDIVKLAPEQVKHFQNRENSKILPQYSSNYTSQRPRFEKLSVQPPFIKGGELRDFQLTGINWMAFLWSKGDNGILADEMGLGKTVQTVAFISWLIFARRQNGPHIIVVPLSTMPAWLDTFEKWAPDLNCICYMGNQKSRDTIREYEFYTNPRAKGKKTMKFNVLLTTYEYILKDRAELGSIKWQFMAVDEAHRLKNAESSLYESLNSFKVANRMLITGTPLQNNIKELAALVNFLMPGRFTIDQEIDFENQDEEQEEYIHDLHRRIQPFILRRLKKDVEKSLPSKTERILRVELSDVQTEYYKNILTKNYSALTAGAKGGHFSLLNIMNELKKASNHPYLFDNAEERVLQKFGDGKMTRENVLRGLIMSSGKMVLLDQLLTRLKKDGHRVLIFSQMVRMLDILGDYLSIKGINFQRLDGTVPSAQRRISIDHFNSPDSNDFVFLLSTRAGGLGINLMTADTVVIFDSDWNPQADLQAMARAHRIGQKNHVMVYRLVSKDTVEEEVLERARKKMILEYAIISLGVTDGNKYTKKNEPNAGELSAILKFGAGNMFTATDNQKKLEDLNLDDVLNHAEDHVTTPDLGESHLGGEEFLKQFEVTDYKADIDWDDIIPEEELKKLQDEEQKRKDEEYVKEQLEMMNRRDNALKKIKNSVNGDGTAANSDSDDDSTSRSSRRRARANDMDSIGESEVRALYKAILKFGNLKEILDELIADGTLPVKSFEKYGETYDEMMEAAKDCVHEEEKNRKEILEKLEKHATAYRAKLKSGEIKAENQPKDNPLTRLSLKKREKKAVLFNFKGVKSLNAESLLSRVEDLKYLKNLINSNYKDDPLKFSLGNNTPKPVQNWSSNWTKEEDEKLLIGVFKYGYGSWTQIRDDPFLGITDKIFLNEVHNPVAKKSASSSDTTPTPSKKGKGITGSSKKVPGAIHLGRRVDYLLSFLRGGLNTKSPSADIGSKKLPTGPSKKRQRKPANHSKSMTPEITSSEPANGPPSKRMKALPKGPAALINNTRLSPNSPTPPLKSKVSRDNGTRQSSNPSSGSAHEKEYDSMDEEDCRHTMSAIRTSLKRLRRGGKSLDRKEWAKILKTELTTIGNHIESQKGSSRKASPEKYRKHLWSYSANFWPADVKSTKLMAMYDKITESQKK

In the case of `COc1ccc(C2=C(C)C(N3CCc4ccccc4C3)=NS2(=O)=O)cc1`, the Percent Effect in [1] is -1.81%; in assay [2], -7.79%; in [3] it was 1.57%; in [4], -18%; with Trypanosoma cruzi, 3.45%; in assay [5] it was 4.52%. For the same molecule, the Percent Effect was 13.1% in assay [6]; 9.07% in the assay listed under Homo sapiens; -122% in [7]; -39.7% in [8]; 79.2% in assay [9].

As for `CCC(C)NC(=O)c1ccccc1-n1cnnn1` (centres undefined), the Percent Effect was -6.55% in [1]; 5.33% in assay [2]; 0.166% in assay [3]; 2.83% in assay [4]; -0.292% with Trypanosoma cruzi; 5.21% in [5]. Besides, the Percent Effect in assay [6] is 12.2%; in the assay filed under Homo sapiens, 3.8%; in assay [7], 9.29%; in assay [8], 16.1%; in assay [9], -6.11%.

In the case of `CNc1nc(C)c(C(=O)N2CCCCC2CN2CCCCCC2)s1` (centres undefined), the Percent Effect was -4.61% in assay [1]; 21.3% in [2]; -1.92% in assay [3]; 0.892% in [4]; 3.74% in the assay on Trypanosoma cruzi; -1.63% in assay [5]. The Percent Effect was 8.72% in assay [6]; -1.85% in the assay filed under Homo sapiens; 11.7% in assay [7]; 19.2% in [8]; -9.37% in assay [9].

`Cc1cc(CN(C)C(=O)NC2CCN(Cc3ccccc3)C2)no1` (centres undefined): the Percent Effect in assay [1] is -1.84%; in [2], 18.4%; in assay [3] it was -5.49%; in [4], -5.79%; in the assay on Trypanosoma cruzi it was 4.51%; in assay [5], -2.3%. Further, the Percent Effect in assay [6] is 15.4%; in the assay filed under Homo sapiens, -0.406%; in [7], 8.33%; in [8], 21.9%; in assay [9] it was -12%.

For the molecule `O=C(Nc1cc(C(F)(F)F)c[nH]c1=O)c1ccco1`, the Percent Effect in [1] is -2.24%; in assay [2], -2.63%; in assay [3] it was 19.1%; in assay [4] it was 5.92%; in the assay on Trypanosoma cruzi it was 0.28%; in assay [5] it was -15.5%. In addition, the Percent Effect in assay [6] was 10.9%; in the assay listed under Homo sapiens, -15.5%; in assay [7], 6.4%; in [8] it was 6.17%; in assay [9], 0.552%.

Turning to `O=C(CSC1=NS(=O)(=O)c2cc(F)ccc2N1)Nc1cccc(Cl)c1`, the Percent Effect was -1.88% in assay [1]; -39% in assay [2]; 1.02% in [3]; -0.207% in assay [4]; 2.86% in the assay with Trypanosoma cruzi; -0.645% in assay [5]. In addition, the Percent Effect in [6] was 21.1%; in the assay listed under Homo sapiens, 26.7%; in assay [7], -10.6%; in assay [8] it was -8.97%; in assay [9], -11.3%.

Consider `CC(=O)N1CCN(CCNS(=O)(=O)c2ccc(C)c(F)c2)CC1`, for which the Percent Effect in [1] was -5.17%; in assay [2], 18.4%; in assay [3], -1.98%; in assay [4] it was -13.7%; in the assay on Trypanosoma cruzi, 3.41%; in assay [5], 1.18%. For the same molecule, the Percent Effect is 7.96% in assay [6]; 3.39% in the assay listed under Homo sapiens; -1.06% in assay [7]; 13% in [8]; -13.1% in [9].

As to `COCCc1noc(CN2CCCC(Cn3nc(C)nc3C)C2)n1` (centres undefined), the Percent Effect in assay [1] was -3.69%; in assay [2], 16.2%; in assay [3] it was -5.81%; in assay [4], 6.95%; with Trypanosoma cruzi, 0.472%; in [5] it was -7.62%. Also, the Percent Effect in assay [6] is 3.6%; in the assay listed under Homo sapiens, 8.21%; in assay [7], 10.3%; in [8] it was 23.5%; in assay [9], -11.8%.

Turning to `Cc1cc(C)n(CCCNC(=O)[C@@H](C)NC(=O)OC(C)(C)C)n1`, the Percent Effect in [1] was -6.34%; in assay [2] it was 7.89%; in assay [3] it was 8.18%; in assay [4], 0.0654%; with Trypanosoma cruzi, 7.5%; in assay [5], -4.73%. For the same molecule, the Percent Effect in assay [6] was 13.3%; in the assay filed under Homo sapiens, 5.91%; in assay [7] it was 3.19%; in [8], 10.4%; in assay [9] it was -1.9%.
